In PubChem BioAssay AID485344 (National Center for Advancing Translational Sciences (NCATS), 2010):
The campaign covered roughly 340,000 compounds. About 6,900 (2%) were called active. The sample holds actives, similar compounds and a random draw of the others, so the mix is not that of the screen. Cut-off read from the data, not from the text of the source: active = inhibition above about 30%; inactive = below that, where a call was filed.

Target: D(2) dopamine receptor (Homo sapiens) (UniProt P14416)
Test: HTS Assay for Allosteric Antagonists of the Human D2 Dopamine Receptor: Primary Screen for Antagonists; note: 0% is about no effect
Conditions: HEK293 TREx D2 cells, calcium flux, dopamine EC80; at 10 µM; stronger effect = higher value
Excerpt: NIH Chemical Genomics Center [NCGC] NIH Molecular Libraries Probe Centers Network [MLPCN] MLPCN Grant: NS064831-01 Assay Submitter (PI): David Sibley Dopamine receptors (DARs) are involved in the etiology and/or therapy of a number of neuropsychiatric and endocrine disorders. For instance, all receptor-based antiparkinsonian drugs work via stimulating the D2 DAR subtype whereas all FDA-approved antipsychotic agents are antagonists of this receptor. […] There are three different types of allosteric modulators that we are seeking, two of which will stimulate or augment receptor signaling, allosteric agonists and potentiators, while the third, allosteric antagonists, will attenuate receptor signaling. The present primary screening assay measures compound antagonism after an EC80 addition of dopamine by tracking calcium flux in a […], inducible Hek293 Trex D2 cell line.
Freshly passaged cells are plated in 1536 well black, clear bottom plates at a density of 4000 cells/well in 3 ul of complete media containing 1x tetracycline inducer. After an overnight incubation at 30 C in 5% CO2, cells are loaded with 2 ul of the no wash Calcium Assay Kit (ABD Bioquest) and incubated at room temperature for 30 to 90 minutes. Agonist read: A 10 cycle (1 second/cycle) baseline measurement is taken and then the FDSS online 1536 pintool delivers 23 nl of compound library (as well as dopamine controls) to the plate. The plate is measured for kinetically at 1 cycle/sec for 180 seconds. Following the 180 second read, 1 ul of an EC80 (negative modulation assay) is delivered by an onboard pipette head. Measurements are taken kinetically for an additional 180 seconds.

D(2) dopamine receptor (Homo sapiens), sequence (P14416 whole entry, looked up): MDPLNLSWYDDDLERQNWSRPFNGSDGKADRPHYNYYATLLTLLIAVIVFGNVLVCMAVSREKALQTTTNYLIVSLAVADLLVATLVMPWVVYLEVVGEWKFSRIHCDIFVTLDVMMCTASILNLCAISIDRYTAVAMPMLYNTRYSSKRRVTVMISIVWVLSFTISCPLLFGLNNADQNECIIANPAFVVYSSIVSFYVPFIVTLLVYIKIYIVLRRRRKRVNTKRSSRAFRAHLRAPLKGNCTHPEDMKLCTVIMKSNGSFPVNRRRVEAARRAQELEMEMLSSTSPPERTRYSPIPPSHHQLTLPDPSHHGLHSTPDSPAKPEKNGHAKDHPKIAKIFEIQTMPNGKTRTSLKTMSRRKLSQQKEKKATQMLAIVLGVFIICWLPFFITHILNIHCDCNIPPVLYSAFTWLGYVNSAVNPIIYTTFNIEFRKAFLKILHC

Row | SMILES | inhibition
1 | CCN(CC(=O)NCc1cccs1)C(=O)/C=C/c1ccc(C)cc1 | 0.23% (inactive)
2 | COc1ccccc1CNC(=O)COC(=O)CNS(=O)(=O)c1ccc(NC(C)=O)cc1 | 4.15% (inactive)
3 | CC1Cc2ccccc2N1C1=CC(=O)CC(C)(C)C1 (stereo unspecified) | 3.51% (inactive)
4 | CCCCc1ccc(NS(=O)(=O)c2cccc(C(=O)N3CCCN(C)CC3)c2)cc1 | 16.6% (inactive)
5 | O=C(CN1CCN(S(=O)(=O)c2cccc(Cl)c2)CC1)N1CCCCC1 | 14% (inactive)
6 | Cc1ccc(-n2nc(C)c(/C=N/NC(=O)c3cccs3)c2Cl)cc1 | 32.5% (active)
7 | CN(C)C(CNC(=O)c1cccc(S(=O)(=O)Nc2ccc(Br)cc2)c1)c1ccco1 (stereo unspecified) | 22.1% (inactive)
8 | COCCNc1nc(N)c([N+](=O)[O-])c(N2CCCCCC2)n1 | -9.71% (inactive)
9 | COc1ccc(CN2CCNC(=O)C2CC(=O)NCc2cn[nH]c2-c2ccccc2)c(F)c1 (stereo unspecified) | -65.2% (inactive)
10 | Cc1cccc(NS(=O)(=O)c2ccc(C)c(C(=O)NCC(c3ccccc3)N(C)C)c2)c1 (stereo unspecified) | -4.69% (inactive)
11 | CCn1c(COc2ccccc2)nnc1SCC(=O)NCc1ccco1 | -10.2% (inactive)
12 | CC1CCN(c2nc3c(c(=O)[nH]c(=O)n3C)n2CCCc2ccccc2)CC1 | -0.868% (inactive)
13 | OCCC1CN(Cc2cccc(O)c2)CCN1CCc1ccccc1 (stereo unspecified) | 54.8% (active)
14 | Cc1cc(C)cc(C(=O)NCC(=O)OCC(=O)N2CCCCC2)c1 | 1.51% (inactive)
15 | COc1cc2c(cc1OC)CN(C(C)C(=O)Nc1cccc(S(=O)(=O)N3CCOCC3)c1)CC2 (stereo unspecified) | 15.6% (inactive)
16 | Cc1cccc(C(=O)NNC(=O)CSc2nnc(C(C)C)n2C)c1 | 41.8% (active)
17 | C=CCc1ccc(OCC(O)CN2CCN(Cc3ccccc3)CC2)c(OC)c1 (stereo unspecified) | 0.147% (inactive)
18 | CCOc1c(OC)cc(C2C(C#N)=C(N)Oc3n[nH]c(-c4ccncc4)c32)cc1OC (stereo unspecified) | -9.43% (inactive)
19 | CCCCCCn1c(CN2CCCC(C)C2)nc2c1c(=O)n(C)c(=O)n2C (stereo unspecified) | 2.89% (inactive)

Row | SMILES | inhibition
20 | O=C(NCc1ccncc1)c1cccc(NS(=O)(=O)c2ccc(F)c(F)c2)c1 | 26.4% (inactive)
21 | Cc1ccc(S(=O)(=O)N(C)CC(=O)OCC(=O)N2CC(=O)Nc3ccccc32)cc1 | 36.8% (active)
22 | CC(=O)c1ccc(N2CCN(C(=O)c3ccc(Cl)c(S(=O)(=O)NC4CC4)c3)CC2)c(F)c1 | 8.05% (inactive)
23 | O=C(O)c1cccnc1Sc1ncnc2sc3c(c12)CCC3 | 34.2% (active)
24 | CC(Sc1ncnc2c1cnn2-c1ccccc1)C(=O)Nc1ccc(N2CCOCC2)cc1 (stereo unspecified) | 8.83% (inactive)
25 | CCOc1ccc(CCNC(=O)CN2C(=O)NC3(CCc4ccccc43)C2=O)cc1OCC (stereo unspecified) | 1.52% (inactive)
26 | COc1ccc(-n2nnnc2SCC(=O)NCc2cccs2)cc1 | -2.89% (inactive)
27 | Cc1cc(C(=O)CCC(=O)NNC(=O)c2ccccc2O)c(C)s1 | 19.4% (inactive)
28 | Cc1c(C(=O)Nc2cccc(-c3nnc4n3CCCCC4)c2)oc2ccccc12 | 60% (active)
29 | O=C1C=C(c2cccc(Br)c2)C[C@@H](c2ccc(F)cc2)C1 | -5.1% (inactive)
30 | CCOC(=O)C1(CC2CCCCO2)CCN(Cc2nc(-c3cccs3)oc2C)CC1 (stereo unspecified) | 69.3% (active)
31 | N[C@@H](Cc1ccccc1)C(=O)N1CCOCC1 | -3.78% (inactive)
32 | Cn1c(C(=O)NCCCN2CCN(c3cccc(Cl)c3)CC2)cc2c(=O)n(C)c3ccccc3c21 | 95.2% (active)
33 | O=C(NCc1ccccc1CN1CCCC1)c1cccc(S(=O)(=O)Nc2ccc(F)cc2)c1 | 61.7% (active)
34 | Cc1ccc(S(=O)(=O)N2CCC(C(=O)OCC(=O)N(C)c3ccccc3)CC2)cc1C | -7.26% (inactive)
35 | CCOC(=O)c1c(C)[nH]c2c1-c1ccccc1C(=O)C2=O | -2.67% (inactive)
36 | Cc1cccc(C(=O)NCc2nnc(SC(C)C(=O)Nc3nnc(C)s3)n2C)c1 (stereo unspecified) | 8.11% (inactive)
37 | CC(C)C(NC(=O)c1c(F)cccc1F)C(=O)NCc1ccncc1 (stereo unspecified) | -6.22% (inactive)
38 | COc1ccc(N2CCN(C(C)=C3C(=O)c4ccccc4C3=O)CC2)cc1 | 14.9% (inactive)

Row | SMILES | inhibition
39 | COc1ccc(C2CC(c3cccs3)=NN2C(=O)CSc2nncs2)cc1OC (stereo unspecified) | -4.05% (inactive)
40 | CC(C)OCCCNc1ncnc2c1[nH]c1ccc(F)cc12 | -11.8% (inactive)
41 | CC(Sc1nnc(-c2cccs2)n1C1CC1)C(=O)NCC1CCCO1 (stereo unspecified) | 13.5% (inactive)
42 | O=C(CCNS(=O)(=O)c1ccccc1C(F)(F)F)Nc1ccncc1 | -6.21% (inactive)
43 | Cc1ccc(C(=O)CN2C(=O)NC3(CCOc4ccccc43)C2=O)s1 (stereo unspecified) | -0.39% (inactive)
44 | O=C(Nc1cccc(-c2nnc(-c3ccccc3)o2)c1)C1CCCO1 (stereo unspecified) | 63% (active)
45 | Cc1csc(NC(=S)Nc2cccc(Cl)c2)n1 | 32.1% (active)
46 | CCOC(=O)c1cn(CC(=O)Nc2ccc(C(C)C)cc2)nn1 | -8.92% (inactive)
47 | OC(COCC1COc2ccccc2O1)CN1CCN(c2ccc(F)cc2)CC1 (stereo unspecified) | 2.02% (inactive)
48 | CC(C)(O)C#Cc1ccc(CN2CCC(CO)(CCc3ccccc3)CC2)cc1 | 14.6% (inactive)
49 | O=C(NCC1CCCO1)c1cc2c(s1)CCCC2 (stereo unspecified) | 24.5% (inactive)
50 | O=C(Nc1ccon1)c1cccc(Cl)c1 | 18.9% (inactive)
51 | O=C(NCCC1CCCCN1S(=O)(=O)c1ccc(Cl)cc1)C(=O)NCc1ccco1 (stereo unspecified) | -13.3% (inactive)
52 | O=C(c1ccc(Cl)cc1)c1cnc(Nc2ccccc2)s1 | -15.9% (inactive)
53 | O=C(NNC(=S)Nc1ccc(Br)cc1Cl)c1ccco1 | 0.194% (inactive)
54 | CCN1CCCC1Cn1cnc2c([nH]c3cc(OC)ccc32)c1=O (stereo unspecified) | 24.3% (inactive)
55 | O=S(=O)(c1ccccc1)N(CC(O)CN1CCCCC1)c1ccccc1 (stereo unspecified) | -13.9% (inactive)
56 | Cc1cc(NC(=O)CCC2COc3ccccc3O2)no1 (stereo unspecified) | 16.6% (inactive)
